Unmarked numbers belong to inactive results. Records with an inconclusive call do not appear. Active and inactive are the calls of the source. Unless noted, calls come from the whole dose curve; as a rule, active = well fitted curve in the direction sought with a large enough effect; inconclusive = small, poorly fitted or top-dose-only effect, or another doubt; inactive = no such curve, though single readings can be large; an effect the other way counts as inactive or inconclusive.

The values that follow come from PubChem BioAssay (NCATS).

A short description of assay [1]: AP1 Signaling Pathway (AID 357; active = well fitted curve in either direction with a large enough effect, not every such curve was filed as active;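 note: ME-180 reporter cells stimulated with EGF at its EC50 level; % is set by controls: 0 for no effect and ±100 for the full control effect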). Conditions: ME-180 AP-1-bla reporter, EGF-induced, beta-lactamase ratio, 5 h; at 7.69 µM (top of the series) unless noted. In short, it runs like this:
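First, ME-180 AP-1-bla cells were cultured overnight at 37 °C in low-serum Opti-MEM. Next, titrated compounds with EC50 EGF were incubated 5 hours. Finally, CCF4 was added for 2.5 hours and the 460/530 nm ratio recorded.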

Assay [2] has as its target Cytochrome P450 1A2 (Homo sapiens) (UniProt P05177). Description: p450-cyp1a2 (AID 410; calls by dose curve; note: potency is the fitted concentration of half-maximal effect;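 for activity change, negative = inhibition: -100% = full effect of reference inhibitor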). In short, it runs like this:
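20nM CYP1A2 with 100uM Luciferin-ME (at Km) in 100mM KPO4; compound preincubated 10 min, NADPH regeneration added, 60 min at room temperature. Luciferin quantified by luminescence after detection reagent; normalized to 57 uM furafylline.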

Assay [3] is described as follows: NFAT Signaling Pathway (AID 444; active = well fitted curve in either direction with a large enough effect, not every such curve was filed as active;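 note: carbachol stimulus at about its EC50 of 1 µM final; % is set by controls: 0 for no effect and ±100 for the full control effect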). Conditions: Jurkat NFAT-bla M1, carbachol, beta-lactamase ratio, 5 h; at 7.69 µM (top of the series) unless noted. In short, it runs like this: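 Jurkat cells carrying an NFAT-driven β-lactamase reporter and co-transfected muscarinic M1 receptor were treated with compound plus carbachol (1 uM final, an EC50 level) for 5 h at 37 °C. CCF4 loading followed for 1 h at RT; 460/530 nm ratio gave %activity.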

Assay [4] in a line: Stat Signaling Pathway (AID 446; active = well fitted curve in either direction with a large enough effect, not every such curve was filed as active;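 note: ME-180 cervical cancer cells given 40 pM IL-6 alongside compound; SIE-controlled beta-lactamase reporter measured as 460/530 nm FRET emission ratio; % is set by controls: 0 for no effect and ±100 for the full control effect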). Conditions: ME-180 SIE beta-lactamase reporter, IL-6 stimulated, 5 h; at 7.69 µM (top of the series) unless noted. The method in brief:
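Reporter line: ME-180 cervical carcinoma, SIE-beta-lactamase. Treatment: compound with 40 pM IL-6, 5 hrs, 37 C, in low-serum OPTI-MEM with 10 mM HEPES pH 7.3. Detection: 460/530 nm fluorescence.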

Assay [5] concerns the target Glucocorticoid receptor (Homo sapiens) (UniProt P04150). Description: GR-GFP Redistribution (AID 450;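 active = compounds whose dose series gives a full or clear partial fitted curve of increased nuclear translocation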; note: potency is the fitted concentration of half-maximal effect). To be noted: U2OS GR-GFP nuclear translocation, laser cytometry, 2 h.
The target is the same in assay [6]. Description: GR-EFC Redistribution (AID 451; calls by dose curve; note: potency is the fitted concentration of half-maximal effect). To be noted: CHO-K1 GR-EFC translocation, beta-gal luminescence, 2 h. The method in brief:
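CHO-K1 cells stably expressing nuclear-localized β-gal enzyme acceptor and GR fused C-terminally to the enzyme donor fragment; ligand-driven nuclear translocation restores β-gal by complementation. Compounds titrated up to 46 uM final, 2 h at 37 °C; luminescence read.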

For assay [7], the target named is Mitogen-activated protein kinase 10 (Mus musculus) (UniProt Q61831). As to the kind of experiment: JNK3 AlphaScreen Assay (AID 530; active = well fitted curve in either direction with a large enough effect, not every such curve was filed as active;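 note: kinase came from lysate of stimulated human HepG2 cells; signal reports phosphorylation of biotinylated GST-cJun 1-79 at Ser73 with 10 µM ATP; % is set by controls: 0 for no effect and ±100 for the full control effect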). The method in brief:
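Inhibitors reduce antibody binding to phosphorylated biotin-cJun, lowering AlphaScreen luminescence. Lysates from HepG2 cells pre-activated by IL-1beta plus TNF-alpha supplied JNK3; compounds were titrated.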
On the technique in general: Bead proximity is the source of the signal in Alpha formats.

Assay [8] has as its target 3',5'-cyclic-AMP phosphodiesterase 4B (Homo sapiens) (UniProt Q07343). As to the kind of experiment: qHTS Assay for Inhibitors of PDE-IV (AID 607; active = well fitted activation curve with a large enough effect in the main read-out, with a control signal flat, not every such curve was filed as active; note: % of control where 0% means no effect). In short, it runs like this:
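Cell-based read-out of cAMP via a modified cyclic nucleotide-gated channel and membrane potential dye (535/590 nm) in HEK293 cells expressing PDE4 endogenously. Compounds tested up to 22.9 uM final; 100 uM RO 20-1724 reference.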

Assay [9] addresses Guanine nucleotide-binding protein G(i) subunit alpha-1 (Homo sapiens) (UniProt P63096). As to the kind of experiment: qHTS Assay for Inhibitors of RGS12 GoLoco Motif Activity (Green Fluorophore) (AID 879).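 Note: 0% = labeled peptide with Gαi1 and full inhibition = labeled peptide alone without protein; negative values mean loss of peptide binding seen as reduced polarization.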 The method in brief: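 Fluorescence polarization assay: 50 nM Gαi1 with 10 nM FITC-labeled RGS12 GoLoco peptide in 10 mM Tris pH 7.5, 150 mM NaCl, 0.1 mM GDP, 0.05% NP40, 10 min at room temperature with compound.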
For orientation: qHTS replaces the single test concentration by a dilution series.

Assay [10] can be described thus: qHTS Assay for Identification of Small Molecule Antagonists for NFkB Signaling Pathway (AID 895; active = well fitted inhibition curve with a large enough effect in the signal ratio, with a control signal flat, not every such curve was filed as active; the % refers to the signal ratio; note: % is set by controls: 0 for no effect and ±100 for the full control effect). The method in brief: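 NFkB-bla ME-180 cervical carcinoma cells with beta-lactamase reporter under NFkB response element; compounds added, then TNF alpha at 10 pM final (EC50), 5 h at 37 C. LiveBLAzer substrate 2 h, room temperature; emission 460/530 nm at 405 nm excitation.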

Assay [11] is described as follows: qHTS Assay for Identification of Small Molecule Agonists for Thrombopoietin (TPO) Signaling Pathway (AID 917). Note: % is set by controls: 0 for no effect and ±100 for the full control effect. In short, it runs like this:
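Murine Ba/F3 cells stably expressing human TPO receptor and a Glycoprotein IIb promoter–luciferase reporter were IL-3-starved overnight, then treated with compounds plus TPO (26 pM final, its EC50) for 24 hrs at 37 C; luminescence was read.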

In assay [12] the target is Muscarinic acetylcholine receptor M1 (Rattus norvegicus) (UniProt P08482). As to the kind of experiment: qHTS Assay for Antagonists of Acetylcholine Muscarinic M1 Receptor: Measurement of IP-One Response (AID 944). Note: nearly all actives have a fitted effect of over 75% in size. In short, it runs like this:
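CHO cells stably expressing rat M1, pretreated 10 min with compound, then stimulated 30 min with carbachol at EC80 (200 nM) in LiCl-containing buffer pH 7.4; IP1 accumulation read by HTRF competition (665/620 nm).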

Assay [13] addresses Pyruvate kinase PKM (Homo sapiens) (UniProt P14618). Description: qHTS Assay for Activators of Human Muscle Pyruvate Kinase (AID 954; active = well fitted curve in the direction sought with a large enough effect, not every such curve was filed as active;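 note: 0% = uninhibited enzyme and -100% = no enzyme or full thiadiazolimine inhibition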). The method in brief: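 Human PKM2 activity is measured as ATP generation, detected by luciferase-coupled luminescence. The enzyme (0.1 nM) acts on 0.5 mM PEP and 0.1 mM ADP for 1 h at ambient temperature; data are normalized to uninhibited and full-inhibition wells.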

The target in assay [14] is Alpha-galactosidase A (Homo sapiens) (UniProt P06280). As to the kind of experiment: Counterscreen for Glucocerebrosidase Inhibitors: qHTS Assay for Human alpha-Galactosidase at pH 4.5 (AID 992). Note: 0% is about no effect. In short, it runs like this:
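Quantitative HTS: compounds tested from 0.7 nM up to 77 uM against 2 nM enzyme with 80 uM 4-MU alpha-D-galactopyranoside. The 20 min room-temperature reaction is stopped with 1M NaOH/1M glycine, pH 10.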
Background: Counterscreens check selectivity or assay interference.

For assay [15], the target named is Cytochrome P450 2C9 (Homo sapiens) (UniProt P11712). Description: qHTS Assay for Inhibitors and Substrates of Cytochrome P450 2C9 (AID 883). Note: % is set by controls: 0 for no effect and ±100 for the full control effect; nearly all actives have a fitted effect of over 60% in size. In short, it runs like this:
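CYP2C9 deoxyluciferin hydroxylation, 37C, 60 min with NADPH regeneration; 10nM enzyme, 100uM Luciferin-H (KM). Glo detection reagent stopped reaction; luminescence normalized to sulphaphenazole (57uM) full inhibition.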

For assay [16], the target named is Cytochrome P450 2D6 (Homo sapiens) (UniProt P10635). Description: qHTS Assay for Inhibitors and Substrates of Cytochrome P450 2D6 (AID 891).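 Note: luciferin methyl ether substrate demethylated by CYP2D6 with NADPH regeneration; % is set by controls: 0 for no effect and ±100 for the full control effect; nearly all actives have a fitted effect of over 60% in size.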 The method in brief:
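Human CYP2D6 (5 nM) with 30 uM Luciferin-ME EGE (at Km) in 100 mM KPO4, compound preincubated 10 min, then NADPH regeneration system for 60 min at room temperature. Luciferin read by luminescence; normalized to 1.43 uM quinidine.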

In assay [17] the target is Cytochrome P450 2C19 (Homo sapiens) (UniProt P33261). As to the kind of experiment: qHTS Assay for Inhibitors and Substrates of Cytochrome P450 2C19 (AID 899). Note: % is set by controls: 0 for no effect and ±100 for the full control effect; nearly all actives have a fitted effect of over 60% in size. In short, it runs like this:
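In 50mM KPO4, the reaction held 5nM enzyme and KM-level (10uM) Luciferin-H EGE; it ran 60 min at 37C after NADPH regeneration and a 10 min compound preincubation. Luminescence values were scaled to 57uM ketoconazole as complete inhibition.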

In assay [18] the target is Pyruvate kinase (Leishmania mexicana) (UniProt Q27686). As to the kind of experiment: qHTS Validation Assay for Inhibitors of Leishmania Mexicana Pyruvate Kinase (AID 945).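 Note: 0% = DMSO only neutral control wells.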 The method in brief:
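qHTS eight-point titrations against 0.2 nM LmPYK (E451W) in imidazole buffer pH 7.2 with 0.5 mM PEP, 0.1 mM ADP; 1 h, room temperature. Readout: PKLight luminescence, normalized to neutral DMSO wells.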

Assay [19] has as its target alpha-glucosidase (Oryza sativa, rice) (UniProt Q653V4). As to the kind of experiment: Counterscreen for Glucocerebrosidase Inhibitors: qHTS Assay for Rice alpha-Glucosidase at pH 5.0 (AID 997).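 Note: 0% = full activity with enzyme and -100% = basal without enzyme.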 The method in brief:
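Rice alpha-glucosidase (4 nM final) with 400 uM 4-methylumbelliferyl-alpha-D-glucopyranoside in citrate buffer pH 5.0, 20 min at room temperature, stopped at pH 10; fluorescence 365/440 nm, compounds 0.7 nM–77 uM, AC50 from Hill fits.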

For assay [20], the target named is Cytochrome P450 3A4 (Homo sapiens) (UniProt P08684). Description: qHTS Assay for Activators of Cytochrome P450 3A4 (AID 885). Note: nearly all actives have a fitted effect of over 65% in size. The method in brief: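 Signal was normalized against complete inhibition by 57 uM ketoconazole. The reaction used 20nM CYP3A4 with 25uM Luciferin-PPXE, 10-min compound preincubation and a 60-min NADPH-supported step at RT.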
Chain of Cytochrome P450 3A4 (Homo sapiens) (P08684 whole entry, looked up): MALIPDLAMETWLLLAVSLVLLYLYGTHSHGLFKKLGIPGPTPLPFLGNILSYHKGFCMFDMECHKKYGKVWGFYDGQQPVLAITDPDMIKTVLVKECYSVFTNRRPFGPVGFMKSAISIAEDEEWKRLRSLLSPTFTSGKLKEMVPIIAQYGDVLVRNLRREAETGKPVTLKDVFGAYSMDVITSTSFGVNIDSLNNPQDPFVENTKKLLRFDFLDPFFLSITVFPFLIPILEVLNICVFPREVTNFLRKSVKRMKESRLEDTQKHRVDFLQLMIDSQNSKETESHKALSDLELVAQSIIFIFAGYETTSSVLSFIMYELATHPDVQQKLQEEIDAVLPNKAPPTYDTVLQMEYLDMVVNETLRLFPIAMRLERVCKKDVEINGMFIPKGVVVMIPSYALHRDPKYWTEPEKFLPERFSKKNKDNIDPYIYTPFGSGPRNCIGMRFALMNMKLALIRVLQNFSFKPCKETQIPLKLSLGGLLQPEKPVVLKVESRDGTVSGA

Chain of Pyruvate kinase (Leishmania mexicana) (Q27686 2-499 E452W): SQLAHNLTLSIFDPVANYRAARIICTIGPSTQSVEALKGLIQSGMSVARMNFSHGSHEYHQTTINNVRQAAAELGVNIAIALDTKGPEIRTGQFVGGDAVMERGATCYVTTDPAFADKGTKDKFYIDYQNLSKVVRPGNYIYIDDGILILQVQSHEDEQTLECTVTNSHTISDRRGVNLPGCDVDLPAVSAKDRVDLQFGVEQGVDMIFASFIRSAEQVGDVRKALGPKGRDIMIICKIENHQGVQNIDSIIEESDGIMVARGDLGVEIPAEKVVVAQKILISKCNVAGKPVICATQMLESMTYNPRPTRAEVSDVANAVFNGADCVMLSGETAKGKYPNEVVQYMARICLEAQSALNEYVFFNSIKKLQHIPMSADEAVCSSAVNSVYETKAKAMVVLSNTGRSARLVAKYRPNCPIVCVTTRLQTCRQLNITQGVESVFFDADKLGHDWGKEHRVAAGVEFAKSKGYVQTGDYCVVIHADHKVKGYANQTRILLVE
Chain of Alpha-galactosidase A (Homo sapiens) (P06280 whole entry, looked up): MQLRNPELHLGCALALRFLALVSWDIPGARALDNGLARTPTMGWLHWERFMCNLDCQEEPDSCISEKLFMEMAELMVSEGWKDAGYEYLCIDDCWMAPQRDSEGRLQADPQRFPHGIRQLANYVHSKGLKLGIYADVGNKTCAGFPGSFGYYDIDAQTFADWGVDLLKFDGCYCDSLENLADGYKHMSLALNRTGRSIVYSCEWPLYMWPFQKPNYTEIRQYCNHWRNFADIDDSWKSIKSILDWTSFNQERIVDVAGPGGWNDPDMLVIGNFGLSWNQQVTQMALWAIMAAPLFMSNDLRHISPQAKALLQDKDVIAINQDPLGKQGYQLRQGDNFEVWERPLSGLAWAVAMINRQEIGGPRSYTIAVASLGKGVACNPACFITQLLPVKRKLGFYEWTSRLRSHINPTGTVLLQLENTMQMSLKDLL
Chain of 3',5'-cyclic-AMP phosphodiesterase 4B (Homo sapiens) (Q07343 whole entry, looked up): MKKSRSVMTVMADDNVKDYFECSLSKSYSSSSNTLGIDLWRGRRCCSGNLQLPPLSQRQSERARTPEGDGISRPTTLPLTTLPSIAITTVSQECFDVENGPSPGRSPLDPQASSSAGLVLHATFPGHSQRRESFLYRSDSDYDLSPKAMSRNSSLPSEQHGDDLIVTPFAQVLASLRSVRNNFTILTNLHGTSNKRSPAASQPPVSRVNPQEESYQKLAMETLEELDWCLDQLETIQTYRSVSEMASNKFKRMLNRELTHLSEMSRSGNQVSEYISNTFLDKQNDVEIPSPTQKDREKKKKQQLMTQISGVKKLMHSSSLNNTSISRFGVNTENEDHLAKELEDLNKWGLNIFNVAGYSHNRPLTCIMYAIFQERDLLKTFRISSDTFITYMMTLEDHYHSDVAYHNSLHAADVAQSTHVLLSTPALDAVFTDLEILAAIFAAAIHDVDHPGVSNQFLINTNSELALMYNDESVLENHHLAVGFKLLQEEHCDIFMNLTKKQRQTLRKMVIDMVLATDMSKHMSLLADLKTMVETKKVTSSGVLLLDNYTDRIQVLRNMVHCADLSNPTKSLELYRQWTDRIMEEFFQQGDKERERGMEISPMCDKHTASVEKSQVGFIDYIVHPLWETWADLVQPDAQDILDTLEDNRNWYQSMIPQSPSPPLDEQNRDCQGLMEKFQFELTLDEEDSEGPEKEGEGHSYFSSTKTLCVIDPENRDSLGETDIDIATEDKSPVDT
Chain of Glucocorticoid receptor (Homo sapiens) (P04150 whole entry, looked up): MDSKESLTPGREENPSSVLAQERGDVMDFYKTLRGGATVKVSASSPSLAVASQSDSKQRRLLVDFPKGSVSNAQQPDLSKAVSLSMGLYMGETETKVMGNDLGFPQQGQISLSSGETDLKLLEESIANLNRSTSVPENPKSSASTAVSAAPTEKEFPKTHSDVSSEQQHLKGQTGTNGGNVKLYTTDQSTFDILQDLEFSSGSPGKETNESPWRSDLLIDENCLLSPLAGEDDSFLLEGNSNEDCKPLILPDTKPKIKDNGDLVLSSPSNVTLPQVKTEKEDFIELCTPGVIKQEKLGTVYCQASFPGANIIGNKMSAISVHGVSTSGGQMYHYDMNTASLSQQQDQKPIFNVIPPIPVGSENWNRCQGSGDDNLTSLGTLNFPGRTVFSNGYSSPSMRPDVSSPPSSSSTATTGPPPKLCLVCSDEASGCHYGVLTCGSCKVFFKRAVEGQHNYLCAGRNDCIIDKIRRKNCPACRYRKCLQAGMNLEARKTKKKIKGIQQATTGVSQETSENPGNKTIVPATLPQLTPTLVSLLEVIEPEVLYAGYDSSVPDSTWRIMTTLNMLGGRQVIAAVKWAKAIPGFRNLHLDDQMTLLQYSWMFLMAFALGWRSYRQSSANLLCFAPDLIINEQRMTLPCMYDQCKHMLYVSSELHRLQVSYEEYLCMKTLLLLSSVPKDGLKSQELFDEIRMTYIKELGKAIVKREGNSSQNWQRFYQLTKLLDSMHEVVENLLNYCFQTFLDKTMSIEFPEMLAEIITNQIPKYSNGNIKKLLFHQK
Chain of Muscarinic acetylcholine receptor M1 (Rattus norvegicus) (P08482 whole entry, looked up): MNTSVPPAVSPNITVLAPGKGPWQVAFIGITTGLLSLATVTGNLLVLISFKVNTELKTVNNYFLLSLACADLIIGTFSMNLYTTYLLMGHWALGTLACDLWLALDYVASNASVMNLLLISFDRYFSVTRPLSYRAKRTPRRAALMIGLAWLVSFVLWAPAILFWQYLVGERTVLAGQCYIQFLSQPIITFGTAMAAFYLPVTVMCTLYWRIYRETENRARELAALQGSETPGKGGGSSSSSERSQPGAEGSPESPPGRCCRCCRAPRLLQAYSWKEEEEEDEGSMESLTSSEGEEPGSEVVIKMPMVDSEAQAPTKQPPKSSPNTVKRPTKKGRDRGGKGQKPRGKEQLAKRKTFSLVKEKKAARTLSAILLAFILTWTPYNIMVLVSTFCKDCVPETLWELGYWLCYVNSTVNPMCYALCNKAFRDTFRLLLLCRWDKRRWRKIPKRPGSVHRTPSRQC
Chain of Pyruvate kinase PKM (Homo sapiens) (P14618 whole entry, looked up): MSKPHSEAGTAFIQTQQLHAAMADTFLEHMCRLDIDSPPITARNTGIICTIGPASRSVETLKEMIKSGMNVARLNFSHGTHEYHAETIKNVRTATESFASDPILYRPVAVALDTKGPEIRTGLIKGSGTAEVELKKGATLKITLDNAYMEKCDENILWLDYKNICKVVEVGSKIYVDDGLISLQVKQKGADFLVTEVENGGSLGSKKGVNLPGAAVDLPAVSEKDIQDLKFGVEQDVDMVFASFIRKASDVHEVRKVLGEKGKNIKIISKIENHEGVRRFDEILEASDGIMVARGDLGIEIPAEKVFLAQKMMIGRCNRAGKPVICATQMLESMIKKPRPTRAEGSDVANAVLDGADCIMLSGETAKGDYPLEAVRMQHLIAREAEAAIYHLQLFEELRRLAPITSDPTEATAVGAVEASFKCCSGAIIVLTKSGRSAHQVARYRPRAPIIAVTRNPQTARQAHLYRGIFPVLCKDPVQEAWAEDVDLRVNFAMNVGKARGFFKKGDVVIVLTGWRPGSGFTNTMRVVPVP
Chain of Guanine nucleotide-binding protein G(i) subunit alpha-1 (Homo sapiens) (P63096 whole entry, looked up): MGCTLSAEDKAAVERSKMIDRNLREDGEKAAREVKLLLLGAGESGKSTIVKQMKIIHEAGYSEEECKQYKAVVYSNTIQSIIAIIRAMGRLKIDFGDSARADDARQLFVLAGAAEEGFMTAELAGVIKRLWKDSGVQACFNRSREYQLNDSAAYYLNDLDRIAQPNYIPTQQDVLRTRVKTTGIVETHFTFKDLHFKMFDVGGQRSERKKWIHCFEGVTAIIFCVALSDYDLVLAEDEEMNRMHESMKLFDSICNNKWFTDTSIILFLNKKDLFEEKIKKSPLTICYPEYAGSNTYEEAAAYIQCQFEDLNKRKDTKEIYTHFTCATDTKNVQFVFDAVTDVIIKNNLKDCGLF
Chain of Cytochrome P450 1A2 (Homo sapiens) (P05177 whole entry, looked up): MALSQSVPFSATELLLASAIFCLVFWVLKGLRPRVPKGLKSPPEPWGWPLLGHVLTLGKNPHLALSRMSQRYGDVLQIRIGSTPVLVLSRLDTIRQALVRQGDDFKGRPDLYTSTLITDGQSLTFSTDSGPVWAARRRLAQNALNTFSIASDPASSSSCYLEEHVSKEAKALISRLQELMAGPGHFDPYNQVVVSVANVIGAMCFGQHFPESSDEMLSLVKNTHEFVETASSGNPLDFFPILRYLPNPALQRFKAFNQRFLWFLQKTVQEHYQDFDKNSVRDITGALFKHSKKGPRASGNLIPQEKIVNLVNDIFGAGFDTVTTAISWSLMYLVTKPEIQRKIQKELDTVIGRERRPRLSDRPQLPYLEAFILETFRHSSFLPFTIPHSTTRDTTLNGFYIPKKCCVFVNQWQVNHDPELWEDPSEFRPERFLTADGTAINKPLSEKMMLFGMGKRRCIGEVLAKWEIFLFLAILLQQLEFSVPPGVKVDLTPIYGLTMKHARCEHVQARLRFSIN

For the molecule `O=[N+]([O-])c1ccc(CSc2ncnc3c2ncn3[C@@H]2O[C@@H](CO)[C@@H](O)[C@H]2O)cc1`, the activity change, negative = inhibition is -12.2% [at 38 µM] in assay [1] and 11% [at 38 µM] in [3]. For the same molecule, the Potency result in assay [2], in assay [7], in assay [8], in assay [10] and in assay [12] was “inactive” in each case. Further, the activity, negative = inhibition in assay [4] was 29.7% [at 38 µM]. Also, the Potency in assay [5] and in assay [6] was greater than 46 µM throughout. Moreover, the outcome in [9], in assay [11], in [13] and in [14] was inactive.
Consider `O=C1OC(=O)[C@@H]2[C@@H]1[C@@H]1CC[C@H]2O1`, for which the values for the activity change, negative = inhibition in assay [1] and in assay [3] were 4.01% [at 38 µM] and 5.96% [at 38 µM], respectively. Besides, the Potency entry in assay [2], in [7], in [8], in assay [15], in assay [16] and in assay [17] was “inactive” each time. The Potency result in assay [12] and in assay [19] was “inactive” throughout. In assay [4], the activity, negative = inhibition was -11.3% [at 38 µM]. Also, the Potency in assay [5] and in assay [6] was greater than 46 µM throughout. Moreover, the outcome in assay [9], in [18], in assay [13] and in assay [14] was inactive.
Take `N[C@H](CCC(=O)NCS(=O)(=O)O)C(=O)O`: the values for the activity change, negative = inhibition in [1] and in assay [3] were 3.52% [at 38 µM] and 4.56% [at 38 µM], respectively. Besides, the Potency entry in assay [2], in [7], in assay [8], in assay [12] and in assay [19] was “inactive” in each case. Moreover, the activity, negative = inhibition in assay [4] was -7.51% [at 38 µM]. Also, the Potency in assay [5] and in assay [6] was greater than 46 µM in each case. In addition, the outcome in assay [9], in [11], in assay [18], in assay [13] and in assay [14] was inactive.
As for `Cc1cccc(C)c1OC[C@@H](N)C(C)C`, the activity change, negative = inhibition in [1] is 9.48% [at 38 µM]; in assay [3] it was 4.41% [at 38 µM]. Besides, the Potency is 12.6 µM (active) in assay [2], greater than 46 µM in [5] and greater than 46 µM in assay [6]. The activity, negative = inhibition in assay [4] is 4.92% [at 38 µM]. Also, the Potency result in [7], in assay [8], in assay [20], in [12] and in assay [19] was “inactive” each time. The outcome in assay [9], in assay [18], in [13] and in assay [14] was inactive.
For the molecule `CCCCC/C=C\C[C@H](O)/C=C\c1cccc(C[C@H](O)CCCCO)n1`, the activity change, negative = inhibition in assay [1] was -11.3% [at 38 µM]; in [3], -9.64% [at 38 µM]. Further, the Potency result in assay [2], in [7], in assay [8] and in assay [20] was “inactive” each time. The activity, negative = inhibition in assay [4] is 54.3% [at 38 µM]. The Potency in assay [5] and in assay [6] was greater than 46 µM in each case. Besides, the result in assay [9], in assay [11], in [18], in assay [13] and in assay [14] was inactive.
